Assay [1] in a line: APR_HepG2_CellLoss_72hr: Apredica 72-hour HepG2 Assay for Cell Loss (AID 2282915). The settings on record: high-content imaging. The essentials: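 HepG2 cells exposed 72 h to compound at 0.39–200 uM (10 concentrations, duplicate) in 0.5% DMSO. Fixed with 3.7% formaldehyde and Hoechst 33342-stained. Imaged at 20x; nuclear count gives cell number, fitted bidirectionally versus DMSO.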

A short description of assay [2]: APR_HepG2_P-H2AX_72hr: Apredica 72-hour HepG2 Assay for H2AX Phosphorylation (AID 2282916).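 Also: phospho-histone H2A.x immunostain intensity per cell marking DNA damage.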 The following applies: imaging, actives raise or lower the signal. In a few lines: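 HepG2 cells treated 72 h at 0.39–200 uM, 0.5% DMSO final, duplicates. Formaldehyde-fixed, Triton-permeabilised, immunostained for phospho-H2A.x with Hoechst; fluorescence imaged at 20x, bidirectional fit versus DMSO.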

A short description of assay [3]: APR_HepG2_MitoMembPot_72hr: Apredica 72-hour HepG2 Assay for Mitochondrial Membrane Potential (AID 2282917). The following applies: imaging, actives raise or lower the signal. In a few lines:
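HepG2 cells dosed 72 hr with compound at 0.39–200 uM in duplicate, 0.5% v/v DMSO final. Mitochondria stained with 250 nM MitoTracker Red CMXRos for 30 min before formaldehyde fixation, imaged by high-content fluorescence; bidirectional fit versus DMSO.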

The nature of assay [4]: APR_HepG2_MitoticArrest_72hr: Apredica 72-hour HepG2 Assay for Mitotic Arrest (AID 2282918). The following applies: high-content imaging, actives raise or lower the signal. The essentials:
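HepG2 cells treated 72 h at 0.39–200 uM, 0.5% DMSO final; formaldehyde-fixed, stained with Hoechst 33342 and phospho-histone H3 antibody, imaged by high-content fluorescence; bidirectional fit versus DMSO.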

Assay [5] is described as follows: APR_HepG2_MicrotubuleCSK_72hr: Apredica 72-hour HepG2 Assay for Microtubule CSK Stabilty (AID 2282919). The following applies: HepG2 microtubule cytoskeleton, high-content imaging, actives raise or lower the signal. The essentials: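 HepG2 cells were exposed 72 hr to compound at 0.39–200 uM in duplicate (0.5% DMSO final), then fixed and permeabilized. Alpha-tubulin immunofluorescence was imaged by high-content microscopy, with bidirectional fitting against DMSO and taxol as positive control.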

Assay [6] in a line: APR_HepG2_P-H2AX_24hr: Apredica 24-hour HepG2 Assay for H2AX Phosphorylation (AID 2282920). The following applies: high-content imaging, actives raise or lower the signal. The essentials:
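HepG2 cells dosed 24 h at 0.39–200 uM (10 points, duplicate, 0.5% DMSO final). Formaldehyde-fixed and permeabilized, then immunostained for phospho-H2A.x with Hoechst. Fluorescence quantified by high-content imaging, fitted bidirectionally versus DMSO.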

The nature of assay [7]: APR_HepG2_StressKinase_72hr: Apredica 72-hour HepG2 Assay for Stress Kinase (AID 2282921). The settings on record: HepG2 stress kinase (phospho-c-Jun) imaging, actives raise or lower the signal. In a few lines:
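HepG2 cells treated 72 hr with 0.39–200 uM compound, 0.5% v/v DMSO, duplicate wells. After formaldehyde fixation and Triton permeabilization, stained with anti-phospho-c-Jun (1:500) and Cy3 secondary, imaged at 20x. Fitted in both directions against DMSO.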

Assay [8] can be described thus: APR_HepG2_StressKinase_24hr: Apredica 24-hour HepG2 Assay for Stress Kinase (AID 2282922). The following applies: HepG2 stress kinase (phospho-c-Jun) imaging, actives raise or lower the signal. In a few lines: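 HepG2 cells exposed 24 h to 0.39–200 uM compound in duplicate (0.5% v/v DMSO final). Cells fixed in 3.7% formaldehyde, permeabilized and immunostained for phospho-c-Jun; read by high-content fluorescence imaging, fitted bidirectionally against DMSO.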

Assay [9] can be described thus: APR_HepG2_p53Act_72hr: Apredica 72-hour HepG2 Assay for p53 Activation (AID 2282923).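 Also: average cellular p53 protein immunofluorescence intensity in HepG2 cells.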 The settings on record: high-content imaging, actives raise or lower the signal. In a few lines:
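HepG2 cells exposed 72 h to 0.39–200 uM in 0.5% DMSO, duplicates. Fixed, permeabilized cells immunostained for p53 (Cy5) with Hoechst; imaged at 20x, fluorescence analyzed bidirectionally against DMSO.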

The nature of assay [10]: APR_HepG2_MitoMass_72hr: Apredica 72-hour HepG2 Assay for Mitochondrial Mass (AID 2282924).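 Also: MitoTracker Red CMXRos stain intensity per cell imaged as mitochondrial mass.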 The following applies: high-content imaging, actives raise or lower the signal. In a few lines:
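HepG2 cells dosed 72 hr at 0.39–200 uM (0.5% DMSO), in duplicate. MitoTracker Red CMXRos 250 nM loaded 30 min before formaldehyde fixation; high-content fluorescence imaging, bidirectional fit versus DMSO.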

Assay [11] in a line: ATG_CRE_CIS: Attagene CIS-FACTORIAL HepG2 Assay for human cAMP Responsive Element (CRE) binding protein 3 (AID 2282926). The following applies: HepG2 CRE cis-reporter, Attagene multiplexed mRNA; actives raise or lower the signal. The essentials: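 HepG2 cells transiently transfected with cis-element-driven multiple reporter transcription units; CRE reporter mRNA measured 24 h after dosing by RT-PCR, 6-FAM labelling, HpaI digestion and capillary electrophoresis. Bidirectional fit versus DMSO baseline.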

For assay [12], the target named is CCAAT/enhancer-binding protein beta (Homo sapiens) (UniProt P17676). In words: ATG_C_EBP_CIS: Attagene CIS-FACTORIAL HepG2 Assay for human CCAAT/Enhancer Binding Protein (C/EBP) beta (AID 2282927). The settings on record: HepG2 Attagene cis-factorial transcription factor reporter; actives raise or lower the signal. In a few lines: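 Transiently transfected HepG2 (MRTU library, endogenous TF-driven promoters); 24 h dosing; total RNA → oligo(dT) RT → PCR → 6-FAM primer extension → HpaI digest → CE; fit bidirectionally vs DMSO.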
Sequence of CCAAT/enhancer-binding protein beta (Homo sapiens) (P17676 whole entry, looked up): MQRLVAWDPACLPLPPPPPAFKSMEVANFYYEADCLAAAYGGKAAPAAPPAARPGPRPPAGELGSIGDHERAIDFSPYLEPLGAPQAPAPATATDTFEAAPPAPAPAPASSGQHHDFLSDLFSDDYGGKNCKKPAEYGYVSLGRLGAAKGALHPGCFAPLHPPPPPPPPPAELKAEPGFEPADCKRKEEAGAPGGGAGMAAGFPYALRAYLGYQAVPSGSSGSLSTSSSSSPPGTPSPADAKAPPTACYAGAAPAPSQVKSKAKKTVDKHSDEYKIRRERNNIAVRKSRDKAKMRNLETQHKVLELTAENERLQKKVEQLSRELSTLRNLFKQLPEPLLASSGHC

Assay [13] can be described thus: ATG_DR4_LXR_CIS: Attagene CIS-FACTORIAL HepG2 Assay for human Liver X Receptor (LXR), DR4 submotif (AID 2282929). The settings on record: HepG2 Attagene DR4 cis-reporter, mRNA transcription; actives raise or lower the signal. In a few lines:
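HepG2 cells were transiently transfected with multiple cis-regulated reporter units and dosed for 24 hours. The DR4 reporter mRNA was quantified by RT-PCR, 6-FAM labelling and capillary electrophoresis. Bidirectional fits used DMSO as baseline.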

Assay [14] concerns the target Aryl hydrocarbon receptor (Homo sapiens) (UniProt P35869). The experiment in a line: ATG_Ahr_CIS: Attagene CIS-FACTORIAL HepG2 Assay for human Aryl Hydrocarbon Receptor (Ahr) (AID 2282930). The following applies: HepG2 AhR cis-factorial reporter transcription; actives raise or lower the signal. In a few lines:
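Read-out: reporter mRNA quantified by RT-PCR with fluorescent primer extension and capillary electrophoresis. Human HepG2 liver cells carried transfected cis-promoter reporter units and were exposed to chemical for 24 h; gain or loss fitted relative to DMSO.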

Assay [15] in a line: ATG_AP_1_CIS: Attagene CIS-FACTORIAL HepG2 Assay for human Activator Protein 1 (AP-1) (AID 2282931). The following applies: HepG2 Attagene cis-factorial AP-1 reporter mRNA; actives raise or lower the signal. The essentials:
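HepG2 cells transiently transfected with cis-element-driven reporter transcription units, dosed for 24 hours. Reporter mRNA measured by RT-PCR, 6-FAM labelling, HpaI digestion and capillary electrophoresis. Bidirectional fitting against DMSO baseline.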

The nature of assay [16]: ATG_AP_2_CIS: Attagene CIS-FACTORIAL HepG2 Assay for human Activator Protein 2 (AP-2) (AID 2282932). The following applies: HepG2 AP-2 cis-reporter, Attagene transcription factor profiling; actives raise or lower the signal. The essentials: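 HepG2 cells transiently transfected with cis-element reporter units and exposed for 24 h. Reporter mRNA measured by RT-PCR, FAM labelling, HpaI digestion and capillary electrophoresis. Changes in either direction fitted relative to DMSO.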

Assay [17] in a line: ATG_CMV_CIS: Attagene CIS-FACTORIAL HepG2 Assay for human CMV (Internal Marker) (AID 2282928).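 Also: endpoint acts as a background internal control marker rather than a target.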 The following applies: HepG2 CMV promoter reporter, transcription factor profiling; actives raise or lower the signal. In a few lines:
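Cell system: HepG2, transiently transfected multiple reporter units under cis promoters. Exposure: 24 h. Detection: RT-PCR, FAM labeling, HpaI digestion, capillary electrophoresis. Analysis: bidirectional, DMSO baseline.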

Assay [18] in a line: ATG_BRE_CIS: Attagene CIS-FACTORIAL HepG2 Assay for human Bone Morphogenetic Protein (BMP) Response Element (BRE) (AID 2282933). The settings on record: HepG2 BMP response element reporter, Attagene transcription factor profiling; actives raise or lower the signal. In a few lines:
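Read-out: reporter mRNA induction quantified by RT-PCR and capillary electrophoresis after 24 h chemical exposure of transfected HepG2 cells. Endogenous factor activity on the BMP response element; gain or loss fitted against DMSO baseline.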

For assay [19], the target named is Retinoic acid receptor alpha (Homo sapiens) (UniProt P10276). The experiment in a line: ATG_DR5_RAR_CIS: Attagene CIS-FACTORIAL HepG2 Assay for human Retinoic Acid Receptor Alpha (RARE), DR5 submotif (AID 2282934). The following applies: HepG2 Attagene cis-factorial RARE DR5 reporter, mRNA; actives raise or lower the signal. In a few lines: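 Read-out: DR5-driven reporter transcript measured by RT-PCR, 6-FAM primer extension, HpaI digest and capillary electrophoresis. Human HepG2 liver cells carry transiently transfected cis-element reporter constructs; dosing lasts 24 h. Gain or loss of signal fitted against DMSO baseline.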
Sequence of Retinoic acid receptor alpha (Homo sapiens) (P10276 whole entry, looked up): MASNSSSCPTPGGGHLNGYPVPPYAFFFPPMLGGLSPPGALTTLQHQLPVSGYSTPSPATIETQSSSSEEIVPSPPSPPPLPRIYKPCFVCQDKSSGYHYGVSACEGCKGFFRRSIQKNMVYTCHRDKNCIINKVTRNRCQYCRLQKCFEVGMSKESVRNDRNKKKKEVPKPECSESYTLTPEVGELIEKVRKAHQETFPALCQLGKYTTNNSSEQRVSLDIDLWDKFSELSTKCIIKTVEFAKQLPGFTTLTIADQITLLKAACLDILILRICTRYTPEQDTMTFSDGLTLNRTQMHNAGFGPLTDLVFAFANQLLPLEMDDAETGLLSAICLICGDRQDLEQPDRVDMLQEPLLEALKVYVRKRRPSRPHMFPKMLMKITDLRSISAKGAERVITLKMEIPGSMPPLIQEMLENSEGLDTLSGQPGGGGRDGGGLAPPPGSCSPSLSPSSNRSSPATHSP

For 8 compounds, outcome and AC50 results are on record in PubChem BioAssay (EPA / NIEHS).

The term AC50 denotes the midpoint of the concentration-response curve, whichever way the signal moves.

Activity calls are given as the source filed them. The calls were made as follows: active = hit-call score of the fitted dose curve at least 0.9, where 1 is the maximum; inactive = score below 0.9.

Sequence of Aryl hydrocarbon receptor (Homo sapiens) (P35869 whole entry, looked up): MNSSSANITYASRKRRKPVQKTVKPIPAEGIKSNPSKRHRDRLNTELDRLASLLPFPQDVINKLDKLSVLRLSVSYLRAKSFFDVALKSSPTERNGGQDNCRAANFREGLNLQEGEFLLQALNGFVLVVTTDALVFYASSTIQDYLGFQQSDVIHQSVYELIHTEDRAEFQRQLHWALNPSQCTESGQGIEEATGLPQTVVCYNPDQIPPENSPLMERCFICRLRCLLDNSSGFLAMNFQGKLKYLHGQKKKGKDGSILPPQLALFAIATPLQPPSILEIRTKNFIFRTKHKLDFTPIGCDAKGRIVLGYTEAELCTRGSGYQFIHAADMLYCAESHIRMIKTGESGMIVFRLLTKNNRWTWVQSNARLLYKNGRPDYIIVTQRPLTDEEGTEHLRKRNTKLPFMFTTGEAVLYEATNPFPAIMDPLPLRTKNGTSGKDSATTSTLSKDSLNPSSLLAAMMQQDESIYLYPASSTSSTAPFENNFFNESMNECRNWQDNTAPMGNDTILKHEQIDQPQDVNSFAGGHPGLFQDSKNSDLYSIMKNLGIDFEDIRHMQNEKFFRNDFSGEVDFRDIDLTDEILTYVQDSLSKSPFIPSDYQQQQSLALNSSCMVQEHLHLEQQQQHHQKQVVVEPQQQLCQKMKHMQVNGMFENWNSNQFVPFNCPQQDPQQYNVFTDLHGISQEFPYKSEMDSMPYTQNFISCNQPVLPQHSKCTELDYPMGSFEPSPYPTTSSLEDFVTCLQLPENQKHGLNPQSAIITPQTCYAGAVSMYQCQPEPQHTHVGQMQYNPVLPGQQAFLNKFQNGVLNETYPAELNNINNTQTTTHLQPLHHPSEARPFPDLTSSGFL

Consider `CC(=O)C(C)=CC1C(C)=CCCC1(C)C` (centres undefined), for which the compound was classed as inactive in [1], in assay [2], in [3], in assay [4], in [5] and in assay [6]. The outcome in [7], in [8], in assay [9], in [10], in assay [11] and in assay [12] was inactive. The outcome in assay [13], in [14], in [15] and in assay [16] was inactive.

Take `CC1=C(/C=C/C(C)=C/C=C/C(C)=C/CO)C(C)(C)CCC1`: the half-maximal activity concentration (AC50) in assay [1] was 96.6 µM (active); in [2] it was 19.4 µM (active); in assay [4] it was 92.8 µM (active); in assay [6], 76.5 µM (active); in assay [8], 72.1 µM (active); in assay [10] it was 112 µM (active). The AC50 in assay [13] was 65.6 µM (active); in [14] it was 104 µM (active); in [15], 168 µM (active); in [16] it was 164 µM (active). Moreover, the call in assay [3], in assay [5], in assay [7], in assay [9], in [11] and in assay [12] was inactive.

As for `CCCCCCCCCCC`, the compound was classed as inactive in [1], in assay [2], in [3], in assay [4], in assay [5] and in assay [6]. Also, the call in assay [7], in assay [8], in assay [9], in assay [10], in assay [11] and in assay [12] was inactive. Besides, the result in assay [17], in assay [13], in assay [14], in [15], in assay [16] and in assay [18] was inactive. Further, in assay [19], the compound was called inactive.

On to `CCCCCC(=O)O`, for which the outcome in assay [1], in [2], in assay [3], in assay [4], in assay [5] and in [6] was inactive. The result in [7], in assay [8], in assay [9], in assay [10], in [11] and in assay [12] was inactive. Also, the call in [17], in assay [13], in [15] and in assay [18] was inactive. Moreover, in assay [14], the AC50 is 82.2 µM (active).

For the compound `Cc1cc(=O)[nH]c(=S)[nH]1`, the call in assay [1], in assay [2], in [3], in assay [4], in assay [5] and in assay [6] was inactive. The result in assay [7], in assay [8], in assay [9], in [10], in assay [11] and in assay [12] was inactive. The compound was called inactive in assay [17], in assay [13], in [14], in [15], in assay [16] and in [18].

For `Cc1cccc(C)c1O`, the call in assay [1], in assay [2], in assay [3], in [4], in assay [5] and in assay [6] was inactive. Moreover, the compound was called inactive in [7], in [8], in assay [9], in assay [10], in [11] and in assay [12]. The result in assay [13], in assay [14] and in assay [15] was inactive.

In the case of `Oc1ccc2ccccc2c1N=Nc1ccccc1`, the AC50 in [1] is 0.606 µM (active); in [2], 2.49 µM (active); in [10], 0.0806 µM (active); in [14], 0.0105 µM (active). For the same compound, the call in assay [3], in [4], in [5], in assay [6], in assay [7] and in assay [8] was inactive. Also, the outcome in assay [9], in assay [11], in [12], in [13], in [15] and in assay [16] was inactive. The result in assay [18] and in assay [19] was inactive.

With `CCNc1cccc(C)c1`, the compound was classed as inactive in assay [1], in assay [2], in [3], in [4], in [5] and in [6]. For the same compound, the compound was classed as inactive in assay [7], in [8], in [9], in [10], in [11] and in assay [12]. Further, the compound was called inactive in assay [13], in assay [14] and in assay [15].
